Reference: PMC12136788
Where a chain is given by its changes, count along the chain named. The full ranking holds about 24,000 sequences; the median of “enrichment r” is about 0.99, and the highest 2% start at about 3.7. The entries come from a sample that favours the highest values as a whole.

T1: UNK ZnF1-3 (human, UniProt Q9C0B0 31-174)
T1 sequence: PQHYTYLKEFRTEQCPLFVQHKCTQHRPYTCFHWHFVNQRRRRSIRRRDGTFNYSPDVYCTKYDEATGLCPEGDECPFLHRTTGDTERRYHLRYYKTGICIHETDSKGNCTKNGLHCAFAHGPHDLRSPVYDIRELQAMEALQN

B1: chr7:141441981:141441982:+_ENSG00000106028_ENST00000265304|hu_mus|hu_hu_hu_mus_False|8_88 (ssRNA)
RNA: GGGAGUUCUACAGUCCGACGAUCCUCAUGUCUUACAAACUGACGAAGUACCUGUAACACAGGUCUUCGAAACAUGGCUUCUGUUUUUCUUACAACCUAAUCUUUAGGCUUUUCCUAAAGGAAAGAAUAACCCGAGCAAAAUGACAACAGAGGAUUGAGCAUCA
B2: chr5:159492046:159492047:+_ENSG00000113312_ENST00000231238|hu_hu|FALSE|FALSE (ssRNA)
RNA: GGGAGUUCUACAGUCCGACGAUCAGUCAGCUUGUAAAGCUUUUGUUAUCUUUGUUAUCUGUUAUUAUUUGGAUUUUGAACGAAAUUGAUGGAGUACGAGCCGGUAGAGGAAUCCUGUUUGAUCUGGAAAUUUUCCGUGGAGAGCAACAGAGGAUUGAGCAUCA
B3: chr7:54825262:54825263:-_ENSG00000132432_ENST00000352861|hu_hu|hu_hu_hu_mus_False|58_58 (ssRNA)
RNA: GGGAGUUCUACAGUCCGACGAUCCUGCCGGCUGGGCUCCACAAACUGCAUUACCUGAUCCAUGUUUGUUGGAUGGCACACCUAAAACGUAGAGACACGUAGCUCAGGAGAGAACCGAGCCCAACGGAACCGGAAGCUGGCAACCAACAGAGGAUUGAGCAUCA
B4: chr2:148701057:148701058:-_ENSG00000115947_ENST00000542387|hu_hu|FALSE|FALSE (ssRNA)
RNA: GGGAGUUCUACAGUCCGACGAUCUGACCGCAGGUUUUUGCUGAUAUUGAAAUGCUUCUGUAGUACUUCUUGCACACUUCUAUCUUCUGAGAGAUACUGAACAUUUUCAUUCCACUUCUCAGCAAAAACCUUGUCUGGAAACUCCAACAGAGGAUUGAGCAUCA
B5: chr15:59961163:59961164:-_ENSG00000140299_ENST00000607373|hu_mus|FALSE|FALSE (ssRNA)
RNA: GGGAGUUCUACAGUCCGACGAUCGCCGACAUACUCCAUGGGAACAAGCUCUGCCAGCUCGGCCAAGUUAAAGACGUAUCUGAUCUUCUGACUGAACUUUGAACUGAUAAAUGGUCGUGUAACAGCCAGAAGUGUUCGGAUAAACAACAGAGGAUUGAGCAUCA
B6: 6624775_6624895_1421_CDS_ENSMUSG00000041272_ENSMUST00000039987|mouse|control|control (ssRNA)
RNA: GGGAGUUCUACAGUCCGACGAUCGCUCGGAUGCAUGGCGGUGAGCUGAGGAGUCAUUCCUGGUUGUUGGUGAUAGUGAGAACUUAGGUACAGAGCUGAGUGGGCCUGGCUGGGCCCAUGGAAUACUGACGGCUUUGAGUUGACCAACAGAGGAUUGAGCAUCA
B7: chrX:35795285:35795286:-_ENSMUSG00000016534_ENSMUST00000061755|mus_mus|FALSE|FALSE (ssRNA)
RNA: GGGAGUUCUACAGUCCGACGAUCGAAAUUCAUCUCCCAUUCUGCAUAAAGGCAAGUACCCUUUGAAUCUGUCAAAUUAACUAUCAAUGCAUUGGACUGAACGGCUCCUAGGAACAGAAAGAUCAGGAUGAGCUUUGCGCCUUUCAACAGAGGAUUGAGCAUCA
B8: 74470573_74471800_972_CDS_ENSMUSG00000021577_ENSMUST00000022062|mouse|control|control (ssRNA)
RNA: GGGAGUUCUACAGUCCGACGAUCGUUGAUGAGAAUCCCCCCCUCUCCACGACACCCUUCUGUGAUGAGGCAGCCAGCACCGUAUAUACCUGUGGGGUGGAACUGAACAAAUUCUAAGUCCUGGCAAGGCAAACCAGCCCUAGUCAACAGAGGAUUGAGCAUCA
B9: chr1:109605286:109605287:-_ENSG00000197780_ENST00000461096|hu_mus|hu_hu_hu_mus_True|18_98 (ssRNA)
RNA: GGGAGUUCUACAGUCCGACGAUCAAGUUUCAGAGUAUUCAGUGAUCACCUCUUUAAAUGCAAUUAUCCUUAUUAUAAGCUAAGCAGAAUAAUAAUUUAAUACCGUAAGUGAACUACCACAAAACCUUGAACCGCGAAAAUGGUCAACAGAGGAUUGAGCAUCA
B10: chr1:150192741:150192742:-_ENSG00000143401_ENST00000314136|hu_hu|FALSE|FALSE (ssRNA)
RNA: GGGAGUUCUACAGUCCGACGAUCUUAAUUAUGGGCUAAAAAUGACUAAUACAGUAAGCUUGAAUUUAAAAAAUUAAGUCUAAAUAAAUUGCUAGGGAAUUCCACAAUGGGAGUCAAUGAAAAUUUUUCUCUACAUACAAUAUGCAACAGAGGAUUGAGCAUCA
B11: chr1:109605286:109605287:-_ENSG00000197780_ENST00000461096|hu_mus|hu_hu_hu_mus_True|18_38 (ssRNA)
RNA: GGGAGUUCUACAGUCCGACGAUCAAGUUUCAGAGUAACAUUCAGUAACCUCUUUAAAUGCAAUUAUCCUUAUUAUAAGCUAAGCAGAAUAAUAAUUUAAUACAUAGAGUGAACUACCACAAAACCUUGAACCGCGAAAAUGGUCAACAGAGGAUUGAGCAUCA
B12: chr3:160150142:160150143:+_ENSG00000113810_ENST00000344722|hu_hu|motif|central (ssRNA)
RNA: GGGAGUUCUACAGUCCGACGAUCAAAACCUGCCAUAAAUUCAUUAAGCCUUUGUUUCCGAAGAUCUUCAUAUGCCUGUCGGAAACUGUCUCUUUCAUAAGUAAUUUUGUCCAAUUCUGCUACCCGUUGCAAAUACAAUUCUUCCAACAGAGGAUUGAGCAUCA
B13: chr1:150192741:150192742:-_ENSG00000143401_ENST00000314136|hu_hu|motif|central (ssRNA)
RNA: B10 RNA with U80G, A81G

Target: T1, UNK ZnF1-3
Assay: nsRBNS (natural sequence RNA bind-n-seq); RBNS binding buffer (assumed for nsRBNS): 25 mM Tris pH 7.5, 150 mM KCl, 3 mM MgCl2, 0.01% Triton X-100, 500 ug/ml BSA, 20 U/ml SUPERase-In, 4 C; UNK is unkempt and MSI1 is Musashi-1; names of the RNAs are library labels; protein concentration not given here; high values mean tight binding

Binder | binding signal [enrichment R]
B1 | 0.719
B2 | 3.66
B3 | 1.08
B4 | 0.287
B5 | 0.638
B6 | 1.32
B7 | 1.22
B8 | 1.28
B9 | 0.885
B10 | 4.88
B11 | 0.848
B12 | 1.2
B13 | 6.83
